Data: PubChem BioAssay (EPA / NIEHS)
Results filed as inconclusive are left out. Activity calls are given as the source filed them. Rule for the calls, unless noted: active = hit-call score of the fitted dose curve at least 0.9, where 1 is the maximum; inconclusive = response in the unintended direction; inactive = score below 0.9.

Key:
[1] = molecular target: Estrogen receptor beta (Homo sapiens) (UniProt Q92731); assay: OT_ER_ERbERb_1440: Odyssey Thera (OT) 24-hour HEK293T Protein-Complementation Assay for Estrogen Receptor-beta/-beta Homodimer (AID 2283380);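 note: fluorescence gain from ER beta LBD homodimer complementation read by laser scanning cytometry; scored as signal increase over DMSO baseline for both agonists and antagonists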
In short: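 Fluorescence increase, nuclear for agonists or whole-cell for antagonists, relative to DMSO vehicle, quantified by laser scanning cytometer after fixation and Draq5 staining. Readout from 24 h treatment of HEK293T cells carrying complementation-paired ER beta LBD (aa 310-547).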

[2] = molecular target: Estrogen receptor (Homo sapiens) (UniProt P03372); assay: OT_ERa_GFPERaERE_0480: Odyssey Thera (OT) 8-hour HeLa Transcription Induction Assay for Estrogen Receptor (AID 2283381; active = hit-call score of the fitted dose curve at least 0.9, where 1 is the maximum; inactive = score below 0.9)
In short: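 Fluorescence microscopy with high-content image analysis measures ERE-driven GFP induction in HeLa cells at 8 h post-dose. Increases fitted against DMSO baseline.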

[3] = molecular target: Estrogen receptor (Homo sapiens) (UniProt P03372); assay: OT_ERa_GFPERaERE_0120: Odyssey Thera (OT) 2-hour HeLa Transcription Induction Assay for Estrogen Receptor (AID 2283382)
In short: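 Fluorescence-microscopy images of the GFP-ERα/ERE reporter, scored by high-content image algorithms, give the readout. HeLa exposure lasted 2 h, and only signal increase over DMSO was fitted.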

[4] = molecular target: Retinoic acid receptor RXR-alpha (Homo sapiens) (UniProt P19793); assay: OT_NURR1_NURR1RXRa_0480: Odyssey Thera (OT) 8-hour HEK293T Protein Complementation Assay for Nurr1/retinoid X receptor (RXR) (AID 2283385)
In short: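 Interaction of Nurr1 with RXRα read as reconstituted reporter fluorescence in a HEK293T fragment-complementation system, 8 h post-treatment; increase over DMSO baseline analysed.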

[5] = molecular target: Retinoic acid receptor RXR-alpha (Homo sapiens) (UniProt P19793); assay: OT_NURR1_NURR1RXRa_1440: Odyssey Thera (OT) 24-hour HEK293T Protein Complementation Assay for Nurr1/retinoid X receptor (RXR) (AID 2283386)
In short: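 Gain in fluorescence, fitted relative to DMSO, reflects Nurr1–RXRα association in HEK293T cells after 24 h dosing. Bait and prey are each linked to a reporter-protein fragment that reassembles on interaction.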

[6] = molecular target: Peroxisome proliferator-activated receptor gamma (Homo sapiens) (UniProt P37231); assay: OT_PPARg_PPARgSRC1_0480: Odyssey Thera (OT) 8-hour Protein-Complementation Assay for Peroxisome Proliferator-activated Receptor Gamma / SRC-1 Co-activator (AID 2283387);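 note: nuclear to cytoplasmic split Venus YFP fluorescence ratio reporting PPARg SRC-1 interaction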
In short: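 Read-out: 488 nm N/C fluorescence ratio from complemented Venus YFP fragments, ≥350 cells per image, gain-of-signal fitted against DMSO baseline. Fusions of PPARg/SRC-1 with IFP1/IFP2 expressed transiently in HEK293T; compounds applied 8 h.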

[7] = molecular target: Peroxisome proliferator-activated receptor gamma (Homo sapiens) (UniProt P37231); assay: OT_PPARg_PPARgSRC1_1440: Odyssey Thera (OT) 24-hour Protein-Complementation Assay for Peroxisome Proliferator-activated Receptor Gamma/ SRC-1 Co-activator (AID 2283388);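 note: nuclear to cytoplasmic ratio of reconstituted Venus YFP fluorescence in fixed imaged cells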
In short: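 Cells carrying the PPARg/SRC-1 fragment-complementation reporter receive compound for 24 hours, are fixed and counterstained with Draq5, then imaged. Increased nuclear relative to cytoplasmic YFP fluorescence above DMSO baseline indicates binding activity.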

[8] = molecular target: Bile acid receptor (Homo sapiens) (UniProt Q96RI1); assay: OT_FXR_FXRSRC1_0480: Odyssey Thera (OT) 8-hour HEK293T Protein-Complementation Assay for Farnesoid X receptor/SRC-1 Co-activator (AID 2283383)
In short: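 Binding of FXR to coactivator SRC-1 was read as fluorescence from a reconstituted split reporter in HEK293T cells, 8 h after chemical addition. Only increases in signal versus DMSO were fit.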

[9] = molecular target: Bile acid receptor (Homo sapiens) (UniProt Q96RI1); assay: OT_FXR_FXRSRC1_1440: Odyssey Thera (OT) 24-hour HEK293T Protein-Complementation Assay for Farnesoid X receptor/SRC-1 Co-activator (AID 2283384)
In short: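 Protein-fragment complementation: FXR and SRC-1 fused to reporter fragments that reassemble on interaction, read by fluorescence intensity. Human HEK293T cells measured 24 h post-dose; positive-direction fit versus DMSO.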

[10] = molecular target: Agonist Androgen Response Element (ARE), AR (gene 367) (UniProt P10275); assay: OT_AR_ARELUC_AG_1440: Odyssey Thera (OT) 24-hour CHO-K1 Luciferase Assay for Agonist Androgen Response Element (ARE) (AID 2283379)
Description: OT_AR_ARELUC_AG_1440 is a cell-based, single-readout assay that uses CHO-K1, a chinese hamster ovary cell line, with measurements taken at 24 hours after chemical dosing in a 384-well plate.OT_AR_ARELUC_AG_1440 is one of one assay component(s) measured or calculated from the OT_AR_ARELUC_AG_1440 assay. It is designed to make measurements of luciferase induction, a form of inducible reporter, as detected with bioluminescence signals by Luciferase technology.Data from the assay component OT_AR_ARELUC_AG_1440 was analyzed into 1 assay endpoint. This assay endpoint, OT_AR_ARELUC_AG_1440, was analyzed in the positive analysis fitting direction relative to DMSO as the negative control and baseline of activity. Using a type of inducible reporter, measures of receptor for gain-of-signal activity can be used to understand the reporter gene at the pathway-level as they relate to the gene AR. Furthermore, this assay endpoint can be referred to as a primary readout, because the performed assay has only produced 1 assay endpoint. To generalize the intended target to other relatable targets, this assay endpoint is annotated to the nuclear receptor intended target family, where the subfamily is steroidal.
To identify AR agonists, CHO-K1 cells are seeded into a white-walled/white-bottom 384-well plate, followed by treatment with compounds of interest or controls for 24 hours. A luciferase assay mix containing D-luciferin and ATP in PBS is then added to the cells and luminescence quantified on a Luminoskan (Thermo Scientific) luminometer. Modulation of this assay is quantified as an increase in mean luminescence intensity relative to vehicle controls. To evaluate specificity of the AR / ARE-luc assay, several known AR agonists, AR antagonists, and ER-selective compounds were also tested in 5-pt concentration-response format in a minimum of 7 assay plates. OT determined the reproducibility of DHT-induced AR/ARE-luc transcriptional activation with a total of seven 384-well plates run on 2 different days, for 24-h time frames. A minimum of 3 replicate wells were analyzed for each sample with 14 replicate wells for vehicle controls. Luminescence data were captured on the Luminoskan luminometer.

Measured: AC50

Chain of Agonist Androgen Response Element (ARE), AR (gene 367) (P10275 whole entry, looked up): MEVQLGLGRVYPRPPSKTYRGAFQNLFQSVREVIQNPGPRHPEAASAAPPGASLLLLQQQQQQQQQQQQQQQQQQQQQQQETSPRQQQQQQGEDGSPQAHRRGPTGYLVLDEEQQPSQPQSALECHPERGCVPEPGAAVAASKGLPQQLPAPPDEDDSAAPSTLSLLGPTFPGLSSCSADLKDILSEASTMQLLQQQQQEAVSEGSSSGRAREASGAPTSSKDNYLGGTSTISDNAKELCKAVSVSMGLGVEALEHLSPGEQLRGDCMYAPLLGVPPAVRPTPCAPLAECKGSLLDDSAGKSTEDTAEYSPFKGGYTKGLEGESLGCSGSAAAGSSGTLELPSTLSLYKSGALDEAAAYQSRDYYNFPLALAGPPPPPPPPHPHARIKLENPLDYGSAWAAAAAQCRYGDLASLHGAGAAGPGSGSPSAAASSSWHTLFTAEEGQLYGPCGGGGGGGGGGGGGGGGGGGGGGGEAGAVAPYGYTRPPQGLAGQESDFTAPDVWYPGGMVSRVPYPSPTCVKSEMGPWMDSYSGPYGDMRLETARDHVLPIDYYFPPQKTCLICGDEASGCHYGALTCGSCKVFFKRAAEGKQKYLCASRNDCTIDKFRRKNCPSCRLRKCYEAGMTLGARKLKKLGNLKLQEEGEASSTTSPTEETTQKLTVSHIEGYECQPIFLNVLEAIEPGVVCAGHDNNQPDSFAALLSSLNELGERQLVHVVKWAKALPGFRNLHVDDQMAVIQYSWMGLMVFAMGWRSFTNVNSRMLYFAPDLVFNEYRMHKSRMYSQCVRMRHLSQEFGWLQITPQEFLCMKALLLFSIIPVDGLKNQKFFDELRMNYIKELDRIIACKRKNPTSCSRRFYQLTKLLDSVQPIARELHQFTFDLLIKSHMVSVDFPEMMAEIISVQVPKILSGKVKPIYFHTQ
Chain of Estrogen receptor beta (Homo sapiens) (Q92731 whole entry, looked up, the tested form may be a part): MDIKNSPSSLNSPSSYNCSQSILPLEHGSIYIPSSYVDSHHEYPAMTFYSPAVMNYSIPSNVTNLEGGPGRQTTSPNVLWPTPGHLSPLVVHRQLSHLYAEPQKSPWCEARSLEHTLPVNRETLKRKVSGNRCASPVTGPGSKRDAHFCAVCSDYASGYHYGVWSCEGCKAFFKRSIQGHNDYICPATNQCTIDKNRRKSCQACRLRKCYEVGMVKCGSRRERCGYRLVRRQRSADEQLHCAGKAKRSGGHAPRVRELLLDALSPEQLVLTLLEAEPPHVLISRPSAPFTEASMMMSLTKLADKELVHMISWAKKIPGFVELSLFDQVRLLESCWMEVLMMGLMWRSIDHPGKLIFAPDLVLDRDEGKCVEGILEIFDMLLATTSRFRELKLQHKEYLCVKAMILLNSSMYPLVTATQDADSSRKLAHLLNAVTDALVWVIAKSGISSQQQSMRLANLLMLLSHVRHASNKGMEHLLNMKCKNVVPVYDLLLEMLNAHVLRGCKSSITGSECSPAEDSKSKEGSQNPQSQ
Chain of Peroxisome proliferator-activated receptor gamma (Homo sapiens) (P37231 whole entry, looked up, the tested form may be a part): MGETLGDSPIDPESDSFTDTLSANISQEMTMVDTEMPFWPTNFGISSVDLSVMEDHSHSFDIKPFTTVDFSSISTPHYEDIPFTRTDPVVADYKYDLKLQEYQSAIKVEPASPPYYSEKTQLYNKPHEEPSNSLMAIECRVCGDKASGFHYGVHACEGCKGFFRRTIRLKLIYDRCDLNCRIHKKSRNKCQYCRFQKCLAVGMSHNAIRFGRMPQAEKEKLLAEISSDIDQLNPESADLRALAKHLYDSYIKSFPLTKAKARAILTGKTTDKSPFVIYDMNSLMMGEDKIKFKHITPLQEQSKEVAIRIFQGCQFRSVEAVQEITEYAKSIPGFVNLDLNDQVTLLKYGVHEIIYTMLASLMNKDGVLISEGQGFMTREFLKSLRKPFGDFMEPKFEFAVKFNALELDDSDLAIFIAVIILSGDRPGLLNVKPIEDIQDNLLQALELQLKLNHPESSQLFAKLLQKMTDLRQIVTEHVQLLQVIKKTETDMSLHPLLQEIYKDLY
Chain of Retinoic acid receptor RXR-alpha (Homo sapiens) (P19793 whole entry, looked up, the tested form may be a part): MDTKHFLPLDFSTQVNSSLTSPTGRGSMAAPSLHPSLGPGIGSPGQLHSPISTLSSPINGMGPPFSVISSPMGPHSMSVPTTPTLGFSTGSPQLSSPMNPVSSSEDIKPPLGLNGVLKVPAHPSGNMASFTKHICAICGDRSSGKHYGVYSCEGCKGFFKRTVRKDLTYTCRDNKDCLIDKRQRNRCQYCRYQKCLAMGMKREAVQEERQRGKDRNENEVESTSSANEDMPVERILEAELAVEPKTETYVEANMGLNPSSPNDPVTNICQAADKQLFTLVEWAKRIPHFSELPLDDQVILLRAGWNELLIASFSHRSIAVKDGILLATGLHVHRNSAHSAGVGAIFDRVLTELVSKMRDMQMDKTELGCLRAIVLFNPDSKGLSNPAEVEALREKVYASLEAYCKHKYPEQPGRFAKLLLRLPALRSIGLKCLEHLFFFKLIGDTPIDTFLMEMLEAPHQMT
Chain of Estrogen receptor (Homo sapiens) (P03372 whole entry, looked up): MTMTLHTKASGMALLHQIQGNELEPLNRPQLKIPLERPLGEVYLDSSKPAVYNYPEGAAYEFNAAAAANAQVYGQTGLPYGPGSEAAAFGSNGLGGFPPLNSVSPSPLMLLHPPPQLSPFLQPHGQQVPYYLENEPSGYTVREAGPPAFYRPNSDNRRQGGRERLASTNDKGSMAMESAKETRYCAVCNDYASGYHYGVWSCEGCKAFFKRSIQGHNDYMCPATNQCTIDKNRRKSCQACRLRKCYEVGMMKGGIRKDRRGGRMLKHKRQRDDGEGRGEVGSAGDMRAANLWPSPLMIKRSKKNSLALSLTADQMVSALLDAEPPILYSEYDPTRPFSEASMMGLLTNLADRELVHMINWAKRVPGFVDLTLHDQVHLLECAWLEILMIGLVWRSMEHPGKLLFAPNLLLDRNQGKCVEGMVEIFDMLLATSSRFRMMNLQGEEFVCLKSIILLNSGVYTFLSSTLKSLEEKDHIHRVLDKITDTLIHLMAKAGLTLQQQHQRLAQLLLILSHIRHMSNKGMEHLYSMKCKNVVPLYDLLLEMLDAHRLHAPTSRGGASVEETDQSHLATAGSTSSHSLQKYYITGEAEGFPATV
Chain of Bile acid receptor (Homo sapiens) (Q96RI1 whole entry, looked up, the tested form may be a part): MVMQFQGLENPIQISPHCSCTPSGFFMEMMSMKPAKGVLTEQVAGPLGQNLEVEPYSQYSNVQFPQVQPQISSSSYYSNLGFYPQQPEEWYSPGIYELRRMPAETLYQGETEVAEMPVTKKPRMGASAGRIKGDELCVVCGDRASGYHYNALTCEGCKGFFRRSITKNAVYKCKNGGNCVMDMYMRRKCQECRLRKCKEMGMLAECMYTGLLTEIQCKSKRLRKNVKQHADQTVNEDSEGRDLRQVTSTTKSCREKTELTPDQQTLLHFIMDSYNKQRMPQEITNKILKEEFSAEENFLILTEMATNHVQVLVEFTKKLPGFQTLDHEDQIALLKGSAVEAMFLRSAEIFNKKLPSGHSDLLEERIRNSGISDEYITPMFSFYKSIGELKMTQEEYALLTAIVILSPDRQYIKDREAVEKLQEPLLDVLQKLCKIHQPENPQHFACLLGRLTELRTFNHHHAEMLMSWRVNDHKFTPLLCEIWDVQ

CCCCCCCC/C=C\CCCCCCCC(=O)OCCO
active: [4] 38.4 µM | [5] 38.7 µM
inactive: [1] | [2] | [3] | [6] | [7]

CC=C1CC2C=CC1C2 (stereo not drawn)
inactive: [1] | [2] | [3] | [8] | [9] | [4] | [5] | [6] | [7]

CCCCCCCOC(=O)CCC
inactive: [1] | [2] | [3] | [4] | [5] | [6] | [7]

O=C(c1ccccc1)C1CCC1
inactive: [1] | [2] | [3] | [4] | [6] | [7]

CC(C)c1ccc2cc(C(C)C)ccc2c1
inactive: [1] | [2] | [3] | [4] | [6] | [7]
active: [5] 97.6 µM

CCCCC/C=C\C/C=C\CCCCCCCC(=O)OC
inactive: [1] | [2] | [3] | [6] | [7]
active: [4] 12 µM | [5] 50 µM

Cc1ccc(C(C)c2ccc(C)c(C)c2)cc1C
active: [4] 83.5 µM | [5] 76.4 µM
inactive: [1] | [2] | [3] | [7]

CC(C)(C)c1ccc(N)cc1
inactive: [1] | [2] | [3] | [4] | [5] | [6] | [7]

NC(=O)N=NC(N)=O
active: [3] 12.1 µM
inactive: [1] | [2] | [9] | [6] | [7]

CCCCCCCC/C=C\CCCCCCCC(=O)O
inactive: [1] | [2] | [3] | [8] | [6] | [7]

CN(C)c1ccc(C(=N)c2ccc(N(C)C)cc2)cc1
inactive: [1] | [2] | [3]
active: [4] 27.7 µM | [5] 26.7 µM | [6] 30.6 µM | [7] 28.7 µM

CCCCC(CC)CCC(CC(C)C)OS(=O)(=O)O (stereo not drawn)
inactive: [1] | [2] | [3] | [4] | [5] | [6] | [7]

O=C(C(Cl)Cl)N1CCOC12CCCCC2
inactive: [1] | [2] | [3] | [8] | [9] | [4] | [5] | [6] | [7]

O=C(O)CCCC[C@@H]1SC[C@@H]2NC(=O)N[C@@H]21
inactive: [1] | [2] | [3] | [4] | [5] | [6] | [7]

CCCc1ccc(OC)cc1
inactive: [10] | [1] | [2] | [3] | [6] | [7]

CNC(=S)NN
inactive: [1] | [2] | [3] | [5] | [6] | [7]
active: [4] 50 µM

CCOC(=O)CC
inactive: [1] | [2] | [3] | [8] | [9] | [5] | [6] | [7]

O=c1cc(-c2ccccc2)oc2ccccc12
inactive: [10] | [2] | [3] | [4] | [5] | [6] | [7]
active: [1] 49.2 µM

CN(C)c1ccc(N=Nc2ccccc2C(=O)O)cc1
inactive: [1] | [2] | [3] | [4] | [5] | [6] | [7]

CC(=O)[C@H]1[C@H](C#N)C[C@H]2[C@@H]3CC=C4C[C@@H](O)CC[C@]4(C)[C@H]3CC[C@@]21C
inactive: [1] | [2] | [3] | [8] | [9] | [5] | [6] | [7]

CC(C)=CCC[C@H](C)CCO
inactive: [1] | [2] | [3] | [5] | [7]
active: [10] 0.239 µM | [4] 75.8 µM

Cn1c([N+](=O)[O-])cnc1COC(N)=O
inactive: [1] | [2] | [3] | [4] | [5] | [6] | [7]

CC(C)(C)c1ccc(-c2ccc(C(C)(C)C)cc2)cc1
active: [8] 33.5 µM | [9] 76.6 µM | [4] 85.6 µM | [5] 78.3 µM
inactive: [10] | [1] | [2] | [3] | [6] | [7]

CC/C=C\C/C=C\C/C=C\CCCCCCCC(=O)O
inactive: [1] | [2] | [3] | [8] | [9] | [4] | [6] | [7]

NC(=O)c1ccccc1O
inactive: [1] | [2] | [3] | [8] | [9] | [4] | [5] | [6] | [7]

Oc1ccc(Cl)cc1Cc1cc(Cl)ccc1O
inactive: [10] | [2] | [3] | [6] | [7]
active: [1] 11.9 µM | [4] 11.7 µM | [5] 11.2 µM

CCCCCCCCO[C@@H]1O[C@H](CO)[C@@H](O)[C@H](O)[C@H]1O
inactive: [1] | [2] | [3] | [8] | [6] | [7]

CCOC(=O)Cc1cccc2ccccc12
inactive: [1] | [2] | [3] | [4] | [5] | [6] | [7]

CC(C)(C)c1ccc(OC(=O)c2ccccc2O)cc1
active: [1] 32 µM | [8] 35.6 µM | [9] 75.9 µM | [4] 50 µM | [5] 89 µM
inactive: [2] | [3] | [6] | [7]
